High-throughput results as filed in PubChem BioAssay.
HT1080 IDH1KD tx = HT-1080 IDH1 knockdown cell toxicity (counter line); HT-1080 IDH1 knockdown viability, ATP luminescence, 48 h; Potency, µM (titrated, usually from 46.1 µM), for inactives: at the top dose activity, negative = toxicity, usual class: cytotoxic; 360,000 compounds, 2% hits; AID 686971;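 note: 0% = DMSO wells and -100% = cell-free medium wells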
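Luminescent ATP read-out (CellTiter-Glo, 10 min at room temperature) after 48 h compound exposure at 37 °C gave viability of IDH1-knockdown HT-1080 cells. Activity was normalised to DMSO and cell-free wells, then fitted as concentration-response curves.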
SW480 rerep = induces DNA re-replication in SW480 colon adenocarcinoma cells; 340,000 compounds, 1.8% hits; SW480 DNA re-replication, Hoechst DNA content imaging, 48 h; Potency, µM (titrated, usually from 46.1 µM), inactives show top-dose re-replication activation, most hits filed as activators; note: % of control where 0% means no effect; nearly all actives have a fitted effect of over 55% in size
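Cells (250 per well) received 23 nL compound or DMSO by pin tool and were kept 48 hr at 37 C, 5% CO2. Nuclei were then stained with Hoechst for 40 min and scanned for DNA content.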
KB-3-1 cytotox = KB-3-1 parental cell cytotoxicity. KB-3-1 viability, CellTiter-Glo ATP luminescence, 72 h. Potency, µM (series often up to 46.1 µM), hits mostly cytotoxic. 400,000 compounds, 1.4% hits. AID 1347075; note: % is set by controls: 0 for no effect and ±100 for the full control effect; nearly all actives have a fitted effect of over 60% in size
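Luminescent ATP read-out (CellTiter-Glo) measures survival of drug-naive KB-3-1 cells after 72 h compound exposure at 37 °C. Titration series was screened from lowest to highest concentration, with DMSO vehicle plates as background controls.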
HT1080-NT tox = kills 2HG-producing HT-1080-NT fibrosarcoma cells; Potency, µM (titrated, usually from 46.1 µM), inactives show at the highest dose activity, negative = less viability, hits mostly cytotoxic; HT-1080-NT fibrosarcoma viability, CellTiter-Glo ATP luminescence, 48 h; 360,000 compounds, 1.6% hits;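 note: NT is the 2HG producing partner of a matched IDH1 knockdown line; 0% = DMSO-treated cells and -100% = media-only wells without cells; nearly all actives have a fitted effect of over 55% in size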
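Luminescent CellTiter-Glo readout after 48 hours of compound exposure at 37 degrees C defined viability of HT-1080-NT cells. Activity was normalized to DMSO wells and cell-free media wells; concentration-response curves were fitted and assigned curve classes.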
MCF10A rerep = inducers of DNA re-replication in MCF 10A breast cells; 350,000 compounds, 2.9% hits; Potency, µM (series often up to 46.1 µM), inactives show at the top dose activity, positive = re-replication, actives largely listed as activators; MCF 10A DNA re-replication, Hoechst nuclear intensity, 48 h; note: % of control where 0% means no effect; nearly all actives have a fitted effect of over 50% in size
KB-V1 MDR tox = kills drug-selected multidrug resistant KB-V1 cells. KB-V1 MDR cells viability, CellTiter-Glo, 72 h. 400,000 compounds, 3.4% hits. Potency, µM (series often up to 46.1 µM), hits mostly cytotoxic. AID 1347076; note: % is set by controls: 0 for no effect and ±100 for the full control effect; nearly all actives have a fitted effect of over 60% in size
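Potencies derive from concentration-effect curves fitted to normalized luminescence (CellTiter-Glo) of KB-V1 cells treated for 72 h at 37 degrees C in phenol-red-free DMEM containing 10% FBS.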
* hit, by the source's call; i = inactive; ? = inconclusive; · = no result given; ! = not active in a repeat; [ ] = remark or other dose. Sampled rows, rich in hits. Any-hit rate of the full collection: about 7.9%. Calls come from the whole dose curve; as a rule, active = well fitted curve in the direction sought with a large enough effect; inconclusive = small, poorly fitted or top-dose-only effect, or another doubt; inactive = no such curve, though single readings can be large; an effect the other way counts as inactive or inconclusive. Potency is the fitted concentration of half-maximal effect.

SMILES | HT1080 IDH1KD tx | SW480 rerep | KB-3-1 cytotox | HT1080-NT tox | MCF10A rerep | KB-V1 MDR tox
CCCCCn1c(=O)c(C(=O)c2ccccc2)nc2ccccc21 | 3% | -5% | ? | 1% | -1% | 12µM*
O=[N+]([O-])c1ccc(S(=O)Cc2ccccc2)c([N+](=O)[O-])c1 (stereo not given) | 16µM* | 23µM* | ? | 16µM* | 4.1µM* | ?
OC(CNCC1(N2CCCCC2)CCCCC1)COc1ccc(Cl)cc1Cl (stereo not given) | 18µM* | ? | i | ? | ? | ?
O=C(NNc1nccc(C(F)(F)F)n1)Nc1cccc(Cl)c1 | 12% | -5% | i | 0% | -11% | i
CCCn1c(N)c(N(CCOC)C(=O)c2ccc([N+](=O)[O-])cc2Cl)c(=O)[nH]c1=O | 19% | -5% | i | 15% | -6% | i
COc1ccc(CCNCc2c(OC)ccc3ccccc23)cc1OC | ? | 9% | i | ? | ? | i
COCCNC(=S)N1CCN(c2nc3ccccc3s2)CC1 | -1% | -19% | i | 9% | -7% | i
COc1ccc(OC)c2nc3c(C(=O)NCCN(C)C)cccc3nc12 | 21µM* | ? | ? | ? | ? | 21µM*
CC1=C(C(=O)N(C)C)CC(CC(=O)NCCCN(C)C)C(=O)N1CCC1=CCCCC1 (stereo not given) | 10% | · | i | 2% | · | ?
CSc1ccc(/C=N/n2c(Cc3ccc(Br)cc3)n[nH]c2=S)cc1 | -5% | ? | i | -20% | 28% | i
COc1ccc(N(C(=O)c2cccnc2)S(=O)(=O)c2ccc3c4c(cccc24)C(=O)N3C)cc1 | ? | -6% | i | ? | ? | 16µM*
COC(=O)CC1(C(=O)OC)Oc2ccc(Br)cc2C(=O)N1c1ccc(Br)cc1Cl (stereo not given) | 15µM* | ? | ? | 15µM* | ? | 18µM*
CC[C@H](C)[C@H]1CNC(=S)N1CC1CCN(CCC23CC4CC(CC(C4)C2)C3)CC1 | 2% | -2% | ? | -2% | ? | i
COc1ccc(OC)c(CCNc2ncnc3onc(C)c23)c1 | · | · | ? | · | · | i
N#C/C(=C\c1cn(Cc2ccc(F)cc2)c2ccccc12)C(=O)NCc1ccco1 | ? | ? | i | ? | -1% | i
CCNC(=S)N(Cc1ccco1)Cc1cc2cc(OCC)ccc2[nH]c1=O | -4% | -34% | i | -13% | ? | ?
Cc1cccnc1NC(=O)CCc1nnc2ccc(N3CCC4(CC3)OCCO4)nn12 | 0% | -17% | i | 1% | 1% | i
Cc1cc(C)c(C#N)c(SCc2ccc(F)cc2)n1 | 9% | -8% | i | 14% | -4% | ?
COC(=O)CC1(C(=O)OC)Oc2ccc(Br)cc2C(=O)N1c1cccc(Cl)c1Cl (stereo not given) | ? | 18µM* | ? | 21µM* | ? | 5.2µM*
CCN(CC)c1ccc2ccc(=O)oc2c1 | 0% | 18µM* | i | 0% | ? | i
COc1ccc(CN([C@H](CO)CC(C)C)S(=O)(=O)N(Cc2ccccc2)[C@H](CO)CC(C)C)cc1 | 6.5µM* | -17% | ? | 16µM* | 267% | 16µM*!
CC(C)C[C@@H](CN1CCC[C@@H]1CN1C(=S)NC[C@@H]1Cc1ccccc1)N1C[C@H](Cc2ccc(O)cc2)N(CC2CCCCCC2)C1=S | 18µM* | · | ? | ? | · | ?
O=C(NCc1ccccc1)c1ccc(CN2CCOCC2)cc1 | -5% | 2% | i | -5% | 13% | i
Cc1cc(=O)n2[nH]cc(-c3ccccc3)c2n1 | -8% | -61% | i | -24% | 6% | i
COc1ccc(C(=O)N2CCCC(CCC(=O)N3CCN(c4ccccn4)CC3)C2)cc1 (stereo not given) | -5% | -26% | i | -3% | -9% | 13µM*
SMILES | HT1080 IDH1KD tx | SW480 rerep | KB-3-1 cytotox | HT1080-NT tox | MCF10A rerep | KB-V1 MDR tox
O=C(NCCCN1CCCCC1)c1ccc2c(c1)sc1nc(-c3ccc(F)cc3)cn12 | · | · | i | · | · | 16µM*
COc1ccc(C2C(C(N)=O)=C(C)Nc3nc(SCc4ccccc4Cl)nn32)cc1OC (stereo not given) | · | · | i | · | · | ?
O=C1CCN2C=Nc3cccc4ccc1c2c34 | -19% | 20% | ? | -24% | 13% | 12µM*
CCn1c2ccccc2c2cc(NC(=O)c3cc(C)on3)ccc21 | 23µM* | ? | i | ? | 15% | ?
CCc1noc(C)c1C(=O)N1CC(C)SC1=Nc1ccc(Cl)cc1 (stereo not given) | -6% | 1% | i | -9% | 8% | 16µM*
COc1ccc(-n2nc(C(=O)NCC(=O)Nc3cc(OC)c(OC)c(OC)c3)c3ccccc3c2=O)cc1Cl | -24% | 6% | i | -22% | 23µM* | i
Cc1cccc(NC(=S)N2CCn3cccc3C2c2cccnc2)c1 (stereo not given) | 4% | -6% | i | 6% | -1% | 16µM*
CC(O)CNCc1ccc(-c2ccccc2)cc1 (stereo not given) | -23% | ? | i | -29% | ? | i
CN1CCN(c2ccc(-c3ccc4ccccc4n3)cc2)CC1 | ? | ? | i | ? | 13µM* | 12µM*
CCC(C)n1ncn(-c2ccc(N3CCN(c4ccc(OCC5COC(Cn6cncn6)(c6ccc(Cl)cc6Cl)O5)cc4)CC3)cc2)c1=O (stereo not given) | ? | ? | i | ? | ? | ?
CC1(C(=O)NCc2cccc3ccccc23)CCN1CCc1ccccc1 (stereo not given) | ? | · | i | ? | · | i
CCOc1ccc(CCNC(=O)C2CCN(S(=O)(=O)N3CCC(C)CC3)CC2)cc1OCC | 0% | 10% | i | 0% | 5% | 2.6µM*
O=C(Nc1cccc(S(=O)(=O)Nc2ccccc2F)c1)c1ccc2ccccc2n1 | -9% | -1% | i | -3% | 11% | i
CCN(CC)c1cc(C)c2cc(NC(=O)c3ccccc3OC)ccc2n1 | ? | ? | 18µM*! | ? | ? | ?
Cc1cc(C(=O)Cn2nnc3ccccc3c2=O)c(C)n1-c1ccccc1F | ? | 13% | 5.2µM* | -27% | ? | ?
CCc1ccc(S(=O)(=O)/N=C2\C=C(Nc3ccc(C(=O)O)cc3)C(=O)c3ccccc32)cc1 | 18µM* | 9.2µM* | ? | 16µM* | 4.6µM* | i
Cc1cc(C)c2cc(CN(Cc3ccco3)C(=O)NCc3ccccc3)c(=O)[nH]c2c1 | -19% | ? | ? | -17% | ? | i
